For orientation: inhibition means the percentage by which the read-out fell short of the control.

Results filed as inconclusive are left out. This is one part of the list. Calls of active or inactive are those of the source.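 Rule for the calls, unless noted: active = GFP response, as percent of the DMSO control, above the screen-wide mean plus 3 SD, about 139; inconclusive = no response measured because the compound's own fluorescence interfered; inactive = the rest.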

A short description of test [1]: rapamycin-like changes in RPL19A-GFP expression – cell-based, S. cerevisiae, multiplex flow cytometry, primary screen (AID 1862; in the data active = percent of DMSO control GFP below about 86%;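 note: lower values mimic rapamycin by blocking the RPL19A rise seen in DMSO cells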). Conditions: S. cerevisiae RPL19A-GFP strain, flow cytometry fluorescence, 3 h; at 10 µM; stronger effect = lower value. A general note: A flow cytometer gives signals particle by particle.
Test [2] in a line: TOR pathway GLN3 branch reporter MEP2-GFP changes – S. cerevisiae, multiplex flow cytometry, primary screen (AID 1867).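 Note: median GFP channel fluorescence of barcode-gated MEP2-GFP cells measured by flow cytometry.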 Conditions: S. cerevisiae MEP2-GFP strain, 3 h, at 10 µM, stronger effect = higher value, 100% means same as DMSO wells.
A short description of test [3]: TOR pathway RTG branch CIT2 reporter changes – S. cerevisiae, GFP fusion, multiplex flow cytometry, primary screen (AID 1870;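 active = percent response above a set limit, the screen-wide mean plus 3 SD, cut at about 130% in these data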;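 note: barcoded CIT2-GFP strain pooled with four other GFP strains with rapamycin as positive control; median GFP fluorescence per well over plate mean of DMSO wells so 100% = DMSO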). The conditions noted are these: S. cerevisiae CIT2-GFP expression, 3 h, at 10 µM, stronger effect = higher value.
A short description of test [4]: TOR pathway LAP4-GFP level changes – S. cerevisiae, multiplex flow cytometry, primary screen (AID 1873;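 active = GFP signal, as percent of the solvent control, above the screen mean plus 3 SD, about 149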). The conditions noted are these: S. cerevisiae LAP4-GFP expression, 3 h, at 10 µM, stronger effect = higher value.
A short description of test [5]: yeast AGP1-GFP level changes, GLN3 branch – cell-based, multiplex flow cytometry, S. cerevisiae, primary screen (AID 1887;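 active = GFP signal above the screen-wide mean plus 3 SD, that is over about 124.5% of the solvent control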;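 note: AGP1-GFP fusion strain of S. cerevisiae within a five-strain barcoded multiplex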). The conditions noted are these: 3 h, at 10 µM, stronger effect = higher value.
A short description of test [6]: hit retest on RPL19A-GFP reporter strain – cell-based, S. cerevisiae, flow cytometry, cherry picks, mother/daughter gates, confirmation (AID 2270;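 active = GFP response below 50% of the DMSO control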). Conditions: 3 h, at 10 µM, stronger effect = lower value, 100 = same GFP as DMSO wells.
Test [7] is described as follows: yeast TOR pathway reporter LAP4-GFP change – cell-based, cherry picks, flow cytometry, mother/daughter gates, confirmation (AID 2271;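 active = GFP response above 150% of the DMSO control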;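 note: ratio of sample to DMSO plate mean so 100% equals DMSO level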). The conditions noted are these: S. cerevisiae LAP4-GFP strain, 3 h, at 10 µM, stronger effect = higher value, 100 means same as DMSO control.
A short description of test [8]: TOR pathway reporter MEP2-GFP, retest of hits – S. cerevisiae, flow cytometry GFP, cherry picks, confirmation (AID 2272;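 active = GFP response above 150% of the DMSO control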;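 note: ratio of well signal to plate DMSO mean so 100% equals DMSO level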). The conditions noted are these: S. cerevisiae MEP2-GFP strain, 3 h, at 10 µM, stronger effect = higher value.
A short description of test [9]: TOR pathway CIT2 reporter hit retest – S. cerevisiae, GFP fusion, cherry picks, mother/daughter gates, confirmation (AID 2274;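 active = GFP response above 150% of the DMSO level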). Conditions: S. cerevisiae CIT2-GFP strain, flow cytometry, 3 h, at 10 µM, stronger effect = higher value.
Test [10] can be described thus: reduced mouse 2C T cell binding to pMHC/ICAM-1 vesicles – MLPCN validation set, flow cytometry, LFA-1/ICAM-1 modulator project, pilot screen (AID 2523;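 active = response below a set limit, under 55% cells CD8-positive and vesicle-bound, and CD8 cells' 90th-percentile brightness under 279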;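 for vesicle binding response: mean PE anti-B7-1 fluorescence of CD8+ cells relative to row control; 100% = QL9-loaded vesicles with DMSO vehicle in the same plate row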). The conditions noted are these: 2C mouse CD8+ T cells, at 7 µM, stronger effect = lower value; double positive events: measured here: CD8+/vesicle+ event percentage.
Test [11] is described as follows: interference with biotin-avidin bead interaction – biochemical, flow cytometry, bead-based, counter-screen for RGS protein interaction modulators (AID 1783;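 active = inhibition above 50%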;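 note: median green fluorescence of gated singlet beads compared with DMSO control wells; 0% = DMSO wells and 100% = complete loss of bead fluorescence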). The conditions noted are these: streptavidin beads, fluorescein-biotin binding; at 10 µM, stronger effect = higher value.
The target in test [12] is Guanine nucleotide-binding protein G(o) subunit alpha (Homo sapiens) (UniProt P09471). The experiment in a line: retest of RGS8-Galphao interaction hits – biochemical, multiplexed bead flow cytometry, single concentration, confirmation (AID 1836; in the data active = binding response below about 72% or above about 130%; inactive = in between;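 note: Galphao activated as GDP AlF4 complex before binding bead RGS8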). The conditions noted are these: bead-based flow cytometry RGS8-Galphao binding, fluorescence; at 10 µM; actives lie on both sides.

For test [13] the target is unchanged. Briefly: retest of RGS7-Galphao interaction hits – biochemical, multiplexed bead flow cytometry, single concentration, confirmation (AID 1837; in the data active = response below about 75% or above about 130%; inactive = in between;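 note: fluorescent Galphao activated with GDP and aluminum fluoride binding bead-coupled RGS7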). The conditions noted are these: bead-based flow cytometry RGS7-Galphao binding; at 10 µM; actives lie on both sides.
The target in test [14] is Regulator of G-protein signaling 16 (Homo sapiens) + Guanine nucleotide-binding protein G(o) subunit alpha (Homo sapiens) (UniProt O15492+P09471). The experiment in a line: RGS16 and Galphao interaction regulators – biochemical, single concentration, multiplexed bead flow cytometry, confirmation (AID 1838; in the data active = response below about 74% or above about 130%; inactive = in between;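 note: Galphao activated as the GDP aluminium fluoride complex binding bead-coupled RGS16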). Conditions: bead-based flow cytometry, at 10 µM, actives lie on both sides.

Test [15] has as its target Guanine nucleotide-binding protein G(o) subunit alpha (Homo sapiens) (UniProt P09471). Briefly: RGS4 and Galphao interaction regulators – biochemical, single concentration, multiplexed bead flow cytometry, confirmation (AID 1840; in the data active = binding response below about 74% or above about 130%; inactive = in between). The conditions noted are these: at 10 µM, actives lie on both sides.
Test [16] has as its target Guanine nucleotide-binding protein G(o) subunit alpha (Homo sapiens) + Regulator of G-protein signaling 19 (Homo sapiens) (UniProt P09471+P49795). The experiment in a line: RGS19 interaction with Gαo, hit retest – biochemical, single point, multiplexed bead flow cytometry, confirmation (AID 1841; in the data active = response below about 50% or above about 160%; inactive = in between;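 note: 100% = no compound control and 0% = blank background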). The conditions noted are these: bead-based flow cytometry RGS19-Galphao binding; at 10 µM; actives lie on both sides.

The mark [17] stands for this setting: measured here: daughter cell gate.
[18] abbreviates: measured here: mother cell gate.
The mark [19] stands for this setting: measured here: daughter cell gate response.
[20] abbreviates: measured here: mother cell gate response.

Sequence of Guanine nucleotide-binding protein G(o) subunit alpha (Homo sapiens) (P09471 whole entry, looked up): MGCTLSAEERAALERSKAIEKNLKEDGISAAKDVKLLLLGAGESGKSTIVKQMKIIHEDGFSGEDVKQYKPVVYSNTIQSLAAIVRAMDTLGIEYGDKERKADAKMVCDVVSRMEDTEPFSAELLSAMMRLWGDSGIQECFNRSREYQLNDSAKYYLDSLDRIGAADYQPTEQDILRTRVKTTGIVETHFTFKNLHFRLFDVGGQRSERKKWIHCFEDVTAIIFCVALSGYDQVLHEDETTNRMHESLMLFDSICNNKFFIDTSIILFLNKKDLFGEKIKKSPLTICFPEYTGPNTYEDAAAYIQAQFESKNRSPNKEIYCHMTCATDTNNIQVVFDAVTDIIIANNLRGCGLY
Sequence of Guanine nucleotide-binding protein G(o) subunit alpha (Homo sapiens) + Regulator of G-protein signaling 19 (Homo sapiens) (P09471 whole entry, looked up): as above
Sequence of Guanine nucleotide-binding protein G(o) subunit alpha (Homo sapiens) + Regulator of G-protein signaling 19 (Homo sapiens) (P49795 whole entry, looked up): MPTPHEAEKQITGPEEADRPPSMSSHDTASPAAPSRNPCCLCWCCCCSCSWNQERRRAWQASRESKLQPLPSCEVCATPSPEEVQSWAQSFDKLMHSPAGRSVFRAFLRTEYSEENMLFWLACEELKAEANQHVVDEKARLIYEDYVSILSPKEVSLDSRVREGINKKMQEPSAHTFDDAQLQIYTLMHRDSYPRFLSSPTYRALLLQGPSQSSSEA
Sequence of Regulator of G-protein signaling 16 (Homo sapiens) + Guanine nucleotide-binding protein G(o) subunit alpha (Homo sapiens) (O15492 whole entry, looked up): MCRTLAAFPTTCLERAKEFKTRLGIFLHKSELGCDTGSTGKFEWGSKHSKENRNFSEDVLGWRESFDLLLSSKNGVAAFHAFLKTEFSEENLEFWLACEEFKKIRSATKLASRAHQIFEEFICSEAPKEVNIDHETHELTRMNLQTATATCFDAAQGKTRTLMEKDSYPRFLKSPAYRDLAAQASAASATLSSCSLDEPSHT
Sequence of Regulator of G-protein signaling 16 (Homo sapiens) + Guanine nucleotide-binding protein G(o) subunit alpha (Homo sapiens) (P09471 whole entry, looked up): as the sequence (P09471 whole entry, looked up) above

Regarding `CC(=O)CSc1ncnc2c1cnn2-c1ccccc1`, in test [1], the percent of DMSO control GFP is 90.6% (inactive). Further, the GFP response vs DMSO in test [2] was 116% (inactive); in test [4], 77.6% (inactive); in test [6] it was 100% (inactive); in [6] (setting [17]), 97.6%; in test [6] (setting [18]), 100%; in test [8], 99% (inactive). In test [3], the percent response of DMSO control was 92.6% (inactive). For the same molecule, the GFP response, % of DMSO in test [5] is 87.3% (inactive); in test [9], 93% (inactive); in test [9] (setting [17]), 92%; in test [9] (setting [18]) it was 91.9%. Further, the GFP response relative to DMSO in test [7] is 106% (inactive); in [7] (setting [19]), 101%; in [7] (setting [20]) it was 106%. For the same molecule, in test [10], the double positive events stood at 57.9%. Further, in test [10], the vesicle binding response is 221% (inactive).

`C=CCNc1nc(N)c(C(=C(C#N)C#N)c2ccccc2)s1`: in [11], the inhibition is 0.8% (inactive). For the same molecule, the results for the binding response (% of control) in test [12] and in test [15] were 98.2% (inactive) and 95.9% (inactive), respectively. In addition, the results for the response (percent of control binding) in [13] and in test [16] were 87.1% (inactive) and 113% (inactive), respectively. In addition, the response (% of control binding) in [14] is 99% (inactive).

For the molecule `CC(=O)[C@H]1CC[C@H]2[C@@H]3CCC4=CC(=O)CC[C@]4(C)[C@H]3[C@H](O)C[C@]12C`, the percent of DMSO control GFP in test [1] is 93% (inactive). In addition, the GFP response vs DMSO is 147% (active) in test [2]; 85.3% (inactive) in test [4]; 99.1% (inactive) in [6]; 99.3% in test [6] (setting [17]); 99.7% in test [6] (setting [18]); 97.5% (inactive) in [8]. In [3], the percent response of DMSO control was 99.2% (inactive). Besides, the GFP response, % of DMSO in [5] was 93.3% (inactive); in [9], 101% (inactive); in [9] (setting [17]), 102%; in test [9] (setting [18]), 99.1%. Moreover, the GFP response relative to DMSO in test [7] is 100% (inactive); in [7] (setting [19]) it was 102%; in test [7] (setting [20]), 98.5%. The double positive events in [10] turned out to be 57.7%. In addition, in [10], the vesicle binding response was 64.9% (inactive).

Regarding `COc1ccc(-c2[nH]ncc2CN(CCO)Cc2cccs2)c(F)c1`, in [1], the percent of DMSO control GFP is 102% (inactive). Besides, the GFP response vs DMSO in [2] is 105% (inactive); in test [4], 99.1% (inactive); in test [6] it was 96.8% (inactive); in test [6] (setting [17]), 97.4%; in test [6] (setting [18]), 98.4%; in test [8] it was 100% (inactive). Also, in [3], the percent response of DMSO control is 104% (inactive). Also, the GFP response, % of DMSO in test [5] is 105% (inactive); in test [9] it was 99.7% (inactive); in test [9] (setting [17]), 103%; in test [9] (setting [18]), 99.7%. Moreover, the GFP response relative to DMSO in test [7] is 94.1% (inactive); in test [7] (setting [19]), 94.4%; in [7] (setting [20]), 94%. In test [10], this molecule returned a double positive events of 62.7%. The vesicle binding response in test [10] was 142% (inactive).

`O=C(NCCN1CCN(c2ccccc2)CC1)c1cccc(Br)c1`: in [1], the percent of DMSO control GFP is 91.3% (inactive). Moreover, the GFP response vs DMSO is 158% (active) in test [2]; 88.6% (inactive) in test [4]; 97% (inactive) in test [6]; 98% in test [6] (setting [17]); 97.4% in test [6] (setting [18]); 102% (inactive) in test [8]. The percent response of DMSO control in test [3] was 107% (inactive). Further, the GFP response, % of DMSO in test [5] was 91.5% (inactive); in [9], 102% (inactive); in [9] (setting [17]) it was 100%; in [9] (setting [18]) it was 101%. In addition, the GFP response relative to DMSO in [7] is 97.7% (inactive); in test [7] (setting [19]) it was 101%; in [7] (setting [20]), 96.5%. The molecule also came in with a double positive events in test [10] of 41.8%. In addition, in [10], the vesicle binding response is 59.1% (active).

Consider `O=C(NC1CCCCC1)N1CCc2[nH]c3ccccc3c2C1`, for which the percent of DMSO control GFP in [1] is 89.3% (inactive). The GFP response vs DMSO in [2] is 147% (active); in test [4], 83.6% (inactive); in test [6], 98.8% (inactive); in test [6] (setting [17]) it was 98.1%; in test [6] (setting [18]), 98.5%; in test [8] it was 100% (inactive). The percent response of DMSO control in test [3] was 119% (inactive). The GFP response, % of DMSO is 93.1% (inactive) in test [5], 107% (inactive) in [9], 105% in test [9] (setting [17]) and 107% in test [9] (setting [18]). Also, the results for the GFP response relative to DMSO in test [7], in [7] (setting [19]) and in [7] (setting [20]) were 97.9% (inactive), 97.6% and 98.3%, respectively. The molecule further registered a double positive events in test [10] of 61.4%. In [10], the vesicle binding response is 212% (inactive).
